Results taken from article PMC4552634, “A New Set of Chemical Starting Points with Plasmodium falciparum Transmission-Blocking Potential for Antimalarial Drug Discovery” (PLoS ONE, 2015).
The whole screen tested about 13,000 compounds, of which about 3,200 (25%) showed an effect of 50% or more. Some of the results follow.

The compounds below were run on P. falciparum stage V gametocytes. Settings: 48 h, 5 µM; inhibitor.
Design: BacTiter-Glo ATP luminescence viability of purified stage V gametocytes in 384-well plates, per cent inhibition versus DMSO

Row | SMILES | % Inhibition [%]
1 | CCc1ccc(NC(=O)C=NNC(=N)N)cc1 [TCMDC-137521] | -23.47
2 | O=C(NCCc1cccc(F)c1)c1ccc(N2CCN(c3ccncc3)CC2)cn1 [TCMDC-135153] | 19.99
3 | C/C=C1\CN2CC[C@H]1C[C@H]2[C@H](O)c1ccnc2ccc(O)cc12 [TCMDC-138272] | 3.79
4 | COc1cc2nc(N3CCC(C(N)=O)CC3)nc(NCc3ccccc3)c2cc1OC [TCMDC-132023] | 16.05
5 | O=C(C=Cc1ccc(C(=O)Nc2ccc(C3=NCCN3)cc2)cc1)Nc1ccc(C2=NCCN2)cc1 [TCMDC-137212] | 61.27
6 | Cc1nc2nc(N)nc(N)c2c(C)c1Cc1ccc(C(F)(F)F)cc1 [TCMDC-137656] | -0.8923
7 | CCCCCCC(N)c1ccc(OCCCOc2ccc(C(N)CCCCCC)cc2)cc1 (stereo not shown) [TCMDC-137621] | 121.4
8 | COc1ccccc1Cn1ccnc1SCC(=O)Nc1cc(C(F)(F)F)ccc1Cl [TCMDC-124736] | -16.43
9 | O=c1cc(NCCCNCc2ccc(C(F)(F)F)s2)[nH]c2ccccc12 [TCMDC-140767] | -70.92
10 | Cc1nc2ccccc2n1C1CC2CCC(C1)N2CCCC1(c2ccccc2)CCN(C(=O)OCc2ccccc2)CC1 (stereo not drawn) [TCMDC-138708] | 52.65
11 | CC(=O)Nc1nc(C(=O)Nc2cccc(-c3ccc(-c4nc5ccccc5[nH]4)cc3)c2)cs1 [TCMDC-137127] | 61.93
12 | c1cc(CN2CCN(c3ccncc3)CC2)cc(-c2ccc(-c3nc4ccccc4[nH]3)cc2)c1 [TCMDC-132921] | 36.65
13 | Cc1cc(NC(=O)NCCN2CCC(NS(=O)(=O)c3ccccc3Cl)C2)c2ccccc2n1 (stereo not drawn) [TCMDC-136142] | -23.32
14 | CC1CN(Cc2cccc(F)c2)CCN1c1ccc(NC(=O)c2cccs2)cc1 (stereo not shown) [TCMDC-135009] | 3.6
15 | Cc1cc(Nc2ccc3c(c2)CCC3)n2ncnc2n1 [TCMDC-123574] | 8.317
16 | O=C(NCCc1ccc(Cl)c(Cl)c1)[C@@H]1CCCN1C(=O)c1ccc(O)c(-c2cccc(C(F)(F)F)c2)c1 [TCMDC-140822] | 3.039
